The list is not random: actives were taken first. Their share in the collection is about 1.7%.
KCNH2 3.1 block: KCNH2 3.1 (human) potassium channel inhibition; U2OS KCNH2 3.1, thallium flux FluxOr; stronger effect = lower value; activity change, % (tested at about 1.8 µM); hit rate 0.95% among 340,000; AID 720553;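 active means maximum activity change below -70%; inconclusive means maximum activity change from -70% to -50%; inactive means maximum activity change above -50%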;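 further: thallium influx rate constant from kinetic fluorescence after stimulation buffer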
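U2OS cells transduced with KCNH2 3.1 mutant virus (1.77 x 10^8 /mL, 4 h), plated overnight at 37 C, loaded 45 min with FluxOr dye plus Red40 quencher. Thallium flux rate constant from kinetic reads after stimulation buffer, normalised to controls.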
RXFP1 ag: agonists of human relaxin receptor RXFP1; Q9HBX9; HEK293T-RXFP1 cAMP TR-FRET, 30 min; response scale: percent of porcine relaxin response, buffer zero; hit rate 0.3% among 370,000; Potency, µM (titrated, usually from 57.5 µM), for the others: top-dose activation, hits mostly activators; active means well fitted activation curve with a large enough effect; inconclusive means small, poorly fitted or top-dose-only effect; further: potency means the concentration at half of the fitted maximal effect; nearly all actives have a fitted effect of over 60% in size
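Agonist response is measured as cAMP accumulation in an RXFP1-transfected HEK293T line under PDE4 inhibition. Values are scaled between buffer-only and 29 nM porcine relaxin, and EC50s come from standard Hill equation fits.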
RXFP1 antagonist: blocks the human relaxin receptor RXFP1 | AID 1259400 | activity change, negative = inhibition, % at 57.5 µM | hit rate 0.59% among 350,000 | HEK293-RXFP1, relaxin-stimulated cAMP HTRF, 30 min; stronger effect = lower value;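 active means activity change of -60% or lower, but not beyond a set lower limit; inconclusive means change between -60% and -40%, or beyond the set limit; inactive means change above -40%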
hERG WT inh: KCNH2 (human, wildtype) channel inhibition. activity change, % at 1.84 µM. hit rate 0.37% among 340,000. U2OS, BacMam KCNH2, thallium flux FluxOr; stronger effect = lower value;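 active means maximum activity change below -70%; inconclusive means maximum activity change between -70% and -50%; inactive means maximum activity change above -50%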
Target sequence (Q12809 whole entry, looked up): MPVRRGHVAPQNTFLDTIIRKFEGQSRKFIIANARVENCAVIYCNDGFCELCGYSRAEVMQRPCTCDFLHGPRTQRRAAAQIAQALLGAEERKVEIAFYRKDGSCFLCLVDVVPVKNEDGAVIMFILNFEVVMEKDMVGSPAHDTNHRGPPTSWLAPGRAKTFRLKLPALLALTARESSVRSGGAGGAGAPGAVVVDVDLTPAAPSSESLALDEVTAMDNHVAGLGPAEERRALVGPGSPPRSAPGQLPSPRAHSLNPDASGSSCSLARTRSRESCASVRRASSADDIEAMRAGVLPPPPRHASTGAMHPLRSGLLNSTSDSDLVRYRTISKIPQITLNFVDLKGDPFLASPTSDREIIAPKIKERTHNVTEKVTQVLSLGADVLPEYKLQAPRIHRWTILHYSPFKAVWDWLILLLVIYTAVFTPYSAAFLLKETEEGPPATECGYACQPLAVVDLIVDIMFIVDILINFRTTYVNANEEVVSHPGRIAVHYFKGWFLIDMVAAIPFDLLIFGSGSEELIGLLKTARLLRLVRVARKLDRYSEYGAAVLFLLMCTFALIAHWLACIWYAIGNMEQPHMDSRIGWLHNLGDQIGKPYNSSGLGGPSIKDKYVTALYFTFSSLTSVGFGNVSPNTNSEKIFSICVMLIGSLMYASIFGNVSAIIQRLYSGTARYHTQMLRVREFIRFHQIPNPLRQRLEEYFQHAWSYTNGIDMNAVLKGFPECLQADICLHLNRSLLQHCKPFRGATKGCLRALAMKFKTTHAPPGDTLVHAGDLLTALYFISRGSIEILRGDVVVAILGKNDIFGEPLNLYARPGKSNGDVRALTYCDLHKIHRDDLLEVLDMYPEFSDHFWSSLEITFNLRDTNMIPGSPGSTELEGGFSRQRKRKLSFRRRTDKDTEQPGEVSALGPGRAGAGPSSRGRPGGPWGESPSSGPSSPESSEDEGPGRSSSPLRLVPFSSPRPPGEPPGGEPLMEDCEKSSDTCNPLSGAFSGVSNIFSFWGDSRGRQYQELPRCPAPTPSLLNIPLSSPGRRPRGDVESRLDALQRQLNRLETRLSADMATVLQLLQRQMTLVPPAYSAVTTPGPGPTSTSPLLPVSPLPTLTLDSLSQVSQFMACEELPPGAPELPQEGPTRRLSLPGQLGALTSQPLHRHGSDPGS
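U2OS cells were transduced with wild-type KCNH2 virus (2.03 x 10^8 / mL) for 4 h at room temperature, then cultured overnight at 37 C. Thallium flux was read with FluxOr dye. Rate constants were normalized to DMSO controls.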
pAkt inh: Akt phosphorylation inhibition; activity change, % for hits at 50 µM; Neuro2A IGF-stimulated pAkt S473 HTRF, 20 min; stronger effect = lower value; hit rate 0.32% among 360,000; in the data active means activity change below about -80%; inconclusive means mostly about -51% to -80%
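Neuro2A cells (4,500/well, DMEM with 0.5% FBS) were treated with compound at a single 50 µM final concentration, stimulated with 6 nM IGF for 20 min at 37 °C, and lysed. Phospho-Akt Ser473 was read by HTRF as 665/615 ratio ×10^4.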
Numbers without * were called inactive; i = inactive; u = inconclusive; x = no result given. On the % scale 0 is the no-effect control and ±100 the full control effect.

SMILES | KCNH2 3.1 block | RXFP1 ag | RXFP1 antagonist | hERG WT inh | pAkt inh
CCN(CC)c1ccc(N=Cc2ccccc2[N+](=O)[O-])cc1 | -7 | -4% | -68* | 17 | i
CC(OC(=O)c1cccnc1Cl)C(=O)Nc1ccc2c(c1)OCO2 (stereo not drawn) | u | x | 0 | -27 | i
CC(C)(C)c1ccc(OCc2ccc(C(=O)N/N=C/c3ccc([N+](=O)[O-])cc3)o2)cc1 | -80* | 2% | 10 | -3 | i
CCn1c(SCC(=O)Nc2ccc(OC)cc2)nc2c1c(=O)n(C)c(=O)n2C | 13 | 30% | 4 | 1 | i
CCNC(=S)Nc1cccc(S(=O)(=O)Nc2ccccc2OC)c1 | -85* | 4% | -1 | 3 | i
Cc1ccc(S(=O)(=O)NC(N)=NCCc2ccccc2)cc1C | -1 | -8% | 14 | -1 | i
CN(C)/C=C(/C(=O)c1ccc(Cl)cc1)S(=O)(=O)c1ccc(Cl)cc1 | -5 | -3% | 8 | -3 | i
CCOC(=O)c1sc(N(Cc2ccccc2)C(=O)COC(=O)c2cnccn2)nc1C | -92* | 2% | -1 | -7 | i
CC(C)CNS(=O)(=O)c1ccc(CCC(=O)N2CCN(Cc3ccccc3)CC2)cc1 | -19 | 0% | -1 | 12 | i
CCCn1c(SCC(=O)Nc2ccc(NC(=O)CC)cc2)nc2c1c(=O)n(C)c(=O)n2C | -12 | 20µM* | -1 | 8 | i
COc1ccc(-c2cc(C(F)(F)F)nc(N)n2)cc1 | -4 | -1% | -61* | -10 | i
CCOc1ccc(NC(=O)CN2CCN(CC(=O)Nc3cccc(F)c3)CC2)cc1 | -85* | 1% | -5 | -20 | i
c1ccc(Oc2nc(N3CCOCC3)nc(N3CCOCC3)n2)cc1 | -5 | 2% | 4 | 6 | x
COc1ccc(CNC(=O)c2cc(-c3cc(C)cc(C)c3O)n[nH]2)cc1 | -1 | -2% | -11 | -9 | i
C=CCn1c(SCC(=O)N(C(C)CC)C2CCS(=O)(=O)C2)nc2ccccc2c1=O (stereo not drawn) | -88* | 3% | -12 | -33 | i
COC(=O)c1sccc1-c1ccc(C(=O)Nc2cccnc2)o1 | 6 | 1% | -7 | -9 | i
COc1ccc(CN2CC[C@H]3C=CCc4cccc(c43)C2)cc1 | -85* | 0% | x | 1 | i
O=C(COc1cccc2ccccc12)N/N=C/c1ccc(Sc2nc3ccccc3s2)o1 | -1 | 0% | -11 | 10 | i
COc1cc(NC(=O)CC[C@H]2O[C@@H](n3cnc4c(NC(=O)c5ccccc5)ncnc43)[C@H](O)[C@@H]2O)cc(OC)c1OC | x | x | x | x | i
OC(Cc1nc2ccccc2[nH]1)c1ccccc1Cl (stereo not drawn) | -74* | 2% | -14 | -10 | i
Cc1cccc(-c2nc(SCc3cc(=O)c4c(C)cc(C)cc4[nH]3)n[nH]2)c1 | x | -3% | -70* | x | x
CC1(C)CC(=O)C(CC2=C(N)CC(C)(C)CC2=O)=C(N)C1 | 6 | 0% | 7 | -13 | i
Cc1cccc(-c2nnc(C(C)Nc3cccc(C(=O)NC4CC4)c3)o2)c1 (stereo not drawn) | -73* | x | 1 | 7 | i
O=C(CNC(=O)c1ccco1)N=Nc1c(O)[nH]c2ccc([N+](=O)[O-])cc12 | 1 | 2% | -2 | -6 | i
O=C(NCCc1ccccc1)C(c1ccccc1F)N(C(=O)c1csnn1)C1CC1 (stereo not drawn) | -86* | 3% | -2 | 13 | i
SMILES | KCNH2 3.1 block | RXFP1 ag | RXFP1 antagonist | hERG WT inh | pAkt inh
C=CCN1C(=O)c2ccc(C(=O)N(CC(C)C)c3c(N)n(CCCC)c(=O)[nH]c3=O)cc2C1=O | -147* | 1% | -2 | 0 | i
CCN(Cc1ccc(OC)c(COC)c1)CC1CCCN(CCc2cccc(OC)c2)C1 (stereo not drawn) | -9 | 1% | 7 | 42 | i
NS(=O)(=O)c1ccc(NC(=O)CSc2ncnc3ccccc23)cc1 | 14 | u | -6 | x | i
O=C1Nc2cc(C(=O)NCCCN3CCCC3)ccc2S/C1=C\c1ccccc1 | 2 | -3% | -7 | 5 | i
OC(COc1ccc(Cl)cc1)CN1CCN(c2cccc(Cl)c2)CC1 (stereo not drawn) | -78* | 0% | -23 | 7 | i
CCCCOc1ccc(-n2nc(C)cc2C)nn1 | 2 | -1% | -3 | -8 | -101%*
O=C(c1ccco1)N1CCN(c2ccc([N+](=O)[O-])cc2Cl)CC1 | -6 | 0% | 4 | 24 | i
CC1CCN(C(=O)CCCC(=O)O)CC1 | -2 | 0% | -21 | 1 | i
COc1ccc(OCC(O)CN2CCN(c3ccc(Cl)cc3)CC2)cc1 (stereo not drawn) | -84* | 8% | -10 | 26 | i
Cc1ccc(S(=O)(=O)NCC(=O)OCc2nnc(-c3ccccc3)o2)cc1C | -4 | 0% | -13 | -14 | i
Cc1c(C(=O)Nc2ccc(Nc3ccccc3)cc2)cccc1[N+](=O)[O-] | 34 | 0% | -9 | -14 | i
Cc1cccc(C)c1NCc1nnc(SCC(=O)Nc2nc(-c3ccccc3)cs2)n1-c1ccccc1 | 6 | 1% | -5 | -2 | i
CCn1c(SCC(=O)Nc2nc3ccccc3s2)nnc1-c1ccc(Br)cc1 | -14 | u | -1 | 3 | -89%*
COc1ccc(CC2(CO)CCN(Cc3ccc(OC(F)(F)F)cc3)CC2)cc1 | -81* | -1% | -10 | u | i
C[C@@H]1CCCCO[C@H](CN(C)S(=O)(=O)c2cccs2)[C@H](C)CN([C@@H](C)CO)C(=O)c2cc(NC(=O)NC3CCCCC3)ccc2O1 | -99* | x | 12 | -9 | i
CCOCCCNC(=O)Cc1ccc(-n2c(CC)nc3cccnc32)cc1 | -1 | 8% | 4 | -6 | i
O=[N+]([O-])c1ccc(NCCNCCOc2nonc2-c2ccccc2)c([N+](=O)[O-])c1 | -93* | 1% | -6 | -46 | i
Cc1cc2nc(SCC(=O)Nc3nonc3C)c3c(c2cc1C)CCCC3 | -6 | 3% | -3 | -4 | -91%*
O=C(Cc1ccccc1)N1CCCC(c2nc(-c3ccc(S(=O)(=O)N4CCCC4)cc3)no2)C1 (stereo not drawn) | 9 | -1% | -17 | -1 | i
CCCCC(=O)Nc1cccc(NC(=O)CC)c1 | 14 | 1% | -7 | -4 | i
Cc1ccc(CSc2nnc(-c3ccncc3)n2N)cc1 | 1 | 1% | 10 | -2 | i
COc1cccc(-c2nc(SCC(=O)NCc3ccco3)c3c(=O)n(C)c(=O)n(C)c3n2)c1 | x | 0% | 1 | x | x
CC1(C)Cc2c(sc3ncn(N)c(=N)c23)CO1 | 1 | 2% | x | -7 | i
Cc1cc(C)c(S(=O)(=O)NCc2cccnc2)cc1C | -6 | 0% | 10 | -2 | i

Source: PubChem
